According to ChEMBL document CHEMBL3988442, “University of Dundee, Small-Polar-MMV Screening Library” (2021):
About 13,000 (27%) of roughly 48,000 compounds showed an effect of 50% or more. The list shows a part of the results.

The compounds below were run on Wolbachia pipientis (assay: Anti-Wolbachia Cell-Based Screen). Conditions: 5 µM.
Format: functional
Set-up: scale not given: in the data most compounds retested in dose-response had high values
In the case of `Cc1ccsc1C(=O)N1CCC(c2nccn2Cc2ccncc2)CC1`, the “Percent Effect” value is reported as -26.92%. `CCc1cnc(NC2CCc3c(ccc(=O)n3C)C2)nc1` (configuration not stated) was tested, and the “Percent Effect” value was -4.602%. In the case of `c1cc(CNCC2CNc3ccnn3C2)cc(N2CCCCC2)n1` (configuration not stated), the “Percent Effect” value is reported as 12.93%. For `CCS(=O)(=O)N1CCCC2(COCCN(c3nnc(C)o3)C2)C1.O=C(O)C(F)(F)F` (configuration not stated), the “Percent Effect” value was -4.041%. In the case of `O=C(O)C1(Oc2ccc3ccccc3c2)CCN(c2ncccn2)CC1`, the “Percent Effect” value is reported as -9.781%. With `COc1ccc(NC(=O)Cn2nc(C)c(C)cc2=O)cc1Cl` the “Percent Effect” value was -5.001%. In the case of `CCOCCNC(=O)Nc1ccc(OCc2noc(C3CC3)n2)cc1`, the “Percent Effect” value is reported as -0.9885%. For `CC(C)NC(=O)C1CCC2(CCN(c3ncccn3)CC2)CO1` (configuration not stated), the “Percent Effect” value was -6.885%. In the case of `CCN(Cc1nc2c(cnn2C)c(=O)[nH]1)c1cccc(F)c1`, the “Percent Effect” value is reported as 1.042%. In the case of `COCc1ccc(CNc2cncc(-n3cccn3)n2)cc1`, the “Percent Effect” value is reported as 105.5%. `Cc1cc(NCCS(C)(=O)=O)nc2ccccc12` was tested, and the “Percent Effect” value was 2.58%. `CN(Cc1ccsc1)C(=O)Cn1c(CS(C)(=O)=O)nc2ccccc21` was tested, and the “Percent Effect” value was 150.1%. With `CCn1nc(C)cc1C(=O)N1C[C@@H](CN(C)C)[C@@H](CO)C1` the “Percent Effect” value was 107.3%. With `c1ccc(NCc2ccsc2)c(Cn2cncn2)c1` the “Percent Effect” value was 3.372%. `CCc1nnc(CN(C)Cc2cccc(C(=O)Nc3nccs3)c2)o1` was tested, and the “Percent Effect” value was -6.732%. For `Fc1cnc(N2CC[C@@H]3OC(COCc4cccnc4)CC[C@@H]32)nc1.O=C(O)C(F)(F)F.O=C(O)C(F)(F)F` (some centres not stated), the “Percent Effect” value was -10.65%. `CC(C)N1CCC(Cc2cnc(-c3cccc(C(=O)O)c3)cn2)C1` (configuration not stated) was tested, and the “Percent Effect” value was -8.094%. In the case of `CCN(Cc1nccn1C)C(=O)c1ccc(NCc2ccccc2)nc1`, the “Percent Effect” value is reported as -22.31%. `Cc1nc(C)c(C(=O)N2CCc3nnc(C4CCCN4C)n3CC2)s1` (configuration not stated) was tested, and the “Percent Effect” value was 98.46%. In the case of `CC(C)CN1CCc2[nH]cnc2C12CCN(C(=O)c1cnn(C)c1)CC2`, the “Percent Effect” value is reported as 18.71%. `Cc1cc(-c2cc(N)c(=O)n(CC(=O)NC3CCCC3)n2)c(C)o1` was tested, and the “Percent Effect” value was 122.3%. `CSc1ccc(-c2nc(CN3CCCC(CNC(C)=O)C3)c(C)o2)cc1` (configuration not stated) was tested, and the “Percent Effect” value was 24.94%. For `COC(C)C(=O)N(CC(N)=O)Cc1cccc(Oc2ccccc2)c1` (configuration not stated), the “Percent Effect” value was 2.959%. In the case of `NC1(CN2CCCCC2)CCCCC1`, the “Percent Effect” value is reported as 100.8%. In the case of `COc1ccc(NC(=O)c2ccc[nH]2)c(N2CCN(C(C)=O)CC2)n1`, the “Percent Effect” value is reported as 6.635%. With `O=C(CCNC(=O)C1CCCC1)NCc1ccccc1Cn1cncn1` the “Percent Effect” value was 1.009%. In the case of `CCc1cc(N2CCCC(c3noc(CC)n3)C2)ncn1` (configuration not stated), the “Percent Effect” value is reported as -9.129%. `CN(C)c1cc2c(nn1)CCN(C(=O)C1CCc3ccccc31)C2` (configuration not stated) was tested, and the “Percent Effect” value was -4.6%. For `Cc1nonc1NC(=O)C1SCCc2sccc21` (configuration not stated), the “Percent Effect” value was -12.22%. In the case of `Cc1cc(Br)cnc1NCCN1CCC(N(C)C)CC1`, the “Percent Effect” value is reported as 23.33%. `CC(C)N1CCC(c2nnc(CN3CCCC3)n2C2CC2)CC1` was tested, and the “Percent Effect” value was -3.352%. `O=c1c2ccc(Cl)cc2ncn1CCCN1CCCCC1CO` (configuration not stated) was tested, and the “Percent Effect” value was 62.54%. `c1cnc(NCc2n[nH]c3c2CCN(Cc2cccnc2)C3)nc1` was tested, and the “Percent Effect” value was -6.284%. In the case of `Cc1nn(C)c(C)c1C1CCCN1Cc1nc2ccccc2n1C` (configuration not stated), the “Percent Effect” value is reported as 136.2%. In the case of `O=C(O)C(F)(F)F.O=C(O)C(F)(F)F.O=C(O)[C@]12CCCN(Cc3ccsc3)C[C@H]1CN(c1ccccn1)C2`, the “Percent Effect” value is reported as -13.21%. For `Cc1cc(C(=O)N2C[C@H]3CC[C@@H]2CN(C)C3)ccc1Cl`, the “Percent Effect” value was -9.049%. For `COCCOC1CCN(C(C(=O)O)c2ccc3c(c2)OCO3)CC1` (configuration not stated), the “Percent Effect” value was 111.3%. For `c1cc2c(c(-c3cc(N4CCOCC4)ncn3)c1)CCNC2`, the “Percent Effect” value was 6.934%. `O=c1ccc2c(n1Cc1cccnc1)CCC(NCc1cccnc1)C2` (configuration not stated) was tested, and the “Percent Effect” value was -5.878%. For `COCc1ccc(C(=O)N2CCN(CC(C)O)CC2)cc1` (configuration not stated), the “Percent Effect” value was 108.5%. For `CC(C)c1nc(C2CCCN(C(=O)c3ccc4[nH]cnc4c3)C2)no1` (configuration not stated), the “Percent Effect” value was 1.919%. `Cc1nc(CN2CCCC(CCc3cccc(C(F)(F)F)c3)C2)co1` (configuration not stated) was tested, and the “Percent Effect” value was -5.657%. For `CC(=O)NCc1ccc(S(=O)(=O)NC(=O)c2ccc3c(c2)CCO3)s1`, the “Percent Effect” value was -11.39%. `O=C(O)C(F)(F)F.c1csc(CN2C[C@@H](n3cccn3)[C@H]3OCCC[C@H]32)c1` was tested, and the “Percent Effect” value was 9.631%. With `CN(C)C(=O)c1ccc(NCCNc2ccc3ccccc3n2)nc1` the “Percent Effect” value was -5.082%. For `CCN(C)CC1CCN(c2ncc(Br)cn2)C1` (configuration not stated), the “Percent Effect” value was -2.721%. In the case of `COc1c(C2CCCN2C(=O)c2ccc3[nH]cnc3c2)c(C)nn1C` (configuration not stated), the “Percent Effect” value is reported as 128.2%. In the case of `COC1CCN(S(=O)(=O)N2CC(c3ccccc3)C(C)(C)C2)CC1` (configuration not stated), the “Percent Effect” value is reported as 17.09%. For `CN(Cc1ccccc1)CC1CC2(CO1)CN(Cc1cnn(C)c1)C2` (configuration not stated), the “Percent Effect” value was -2.148%. In the case of `O=C(c1csnn1)N1CCc2[nH]nc(COc3cccc(Cl)c3)c2C1`, the “Percent Effect” value is reported as 7.373%. In the case of `Cc1cnn(CC(C)NCc2c(C)nn(Cc3ccccc3)c2C)c1` (configuration not stated), the “Percent Effect” value is reported as -7.761%. For `Nc1nc(Cn2ccnc2-c2cc(CN3CCCC3)cs2)cs1`, the “Percent Effect” value was 4.037%. With `Cc1ccc(CN2CCOCS2(=O)=O)cc1F` the “Percent Effect” value was 130.8%. `CCCOCC(=O)N1CCCN(Cc2csc(CC)n2)CC1` was tested, and the “Percent Effect” value was 2.804%. In the case of `CC(O)CN1CCN(C(=O)c2ccnc(N(C)C)c2)CC1` (configuration not stated), the “Percent Effect” value is reported as -11.32%. For `O=C(CNc1cc2c(cc1Br)OCCO2)NC1CCS(=O)(=O)C1` (configuration not stated), the “Percent Effect” value was -16.13%. With `CCS(=O)(=O)N1CCC2(CCCN(Cc3ccc(F)c(F)c3)C2=O)C1` (configuration not stated) the “Percent Effect” value was -34.42%. For `O=C(CCN1CCCC1=O)NCc1cccnc1Oc1ccccc1`, the “Percent Effect” value was -4.21%. `CN(C(=O)c1ccc(Cl)c(S(C)(=O)=O)c1)c1ccccc1` was tested, and the “Percent Effect” value was -9.214%. `O=C(c1ccc[nH]1)N1CCCn2c(CN3CCCCC3)nnc2C1` was tested, and the “Percent Effect” value was 104.7%. For `Cc1cc(C)n(CC2CCCN2C(=O)c2ccc3[nH]nnc3c2)n1` (configuration not stated), the “Percent Effect” value was -17%. With `NC(=O)c1cc2c(nc1-c1ccc3c(c1)CCO3)CCC2` the “Percent Effect” value was 1.16%. In the case of `COCCOC1CCN(C(C(=O)O)c2ccc(OC)c(F)c2)CC1` (configuration not stated), the “Percent Effect” value is reported as 107.6%. `CN(CCc1ccccn1)[C@@H]1CCN(c2cccc(C#N)n2)C[C@H]1O` was tested, and the “Percent Effect” value was 16.97%. `Cc1ccccc1CN(C)Cc1nc2c(cnn2C)c(=O)[nH]1` was tested, and the “Percent Effect” value was 16.78%. For `CCC(Nc1nc(C)nc2onc(C)c12)c1cccs1` (configuration not stated), the “Percent Effect” value was 84.62%. `O=C(NCCCOCC1CCCO1)c1cccnc1N1CCCC1` (configuration not stated) was tested, and the “Percent Effect” value was -6.483%. With `COc1ccccc1-c1ccccc1CC1(C(=O)O)CCNCC1` the “Percent Effect” value was 100.9%. In the case of `Cc1nc(C)n(CC2CCCCN2CC(=O)NC2CCOCC2)n1` (configuration not stated), the “Percent Effect” value is reported as -3.575%. `Cc1cccc(C(=O)N2CCCC2)c1NCC(=O)NC(C)(C#N)C1CC1` (configuration not stated) was tested, and the “Percent Effect” value was 5.415%. In the case of `CC1CCN(c2cc(CCC3CCCN3)ncn2)CC1.Cl` (configuration not stated), the “Percent Effect” value is reported as 81.62%. In the case of `CCCn1cc(CNCC(c2ccc(C)s2)N2CCOCC2)cn1` (configuration not stated), the “Percent Effect” value is reported as 19.75%. In the case of `CC(C)c1noc(C(C)N2CCN(CCc3ccncc3)CC2)n1` (configuration not stated), the “Percent Effect” value is reported as -3.07%. `c1cnn(CC2CCCN2c2ncnc3ccsc23)c1` (configuration not stated) was tested, and the “Percent Effect” value was 77.53%. With `Cc1ccc(C(=O)NCc2ccc(N3CCNC(=O)C3)c(F)c2)cc1` the “Percent Effect” value was -3.953%. `Cc1csc(Nc2cc(C3CN(c4ccncn4)C3)nc(C)n2)n1` was tested, and the “Percent Effect” value was 120.5%. In the case of `O=C(c1cccnc1)N1Cc2[nH]nc(COCCO)c2C1`, the “Percent Effect” value is reported as -11.56%. `O=C(NCc1cccc(F)c1)Nc1ccn(CCN2CCOCC2)n1` was tested, and the “Percent Effect” value was -19.73%. For `CS(=O)(=O)CCOCCNc1cncc(Br)c1`, the “Percent Effect” value was -7.579%. In the case of `O=C(c1cnc(-c2noc3cc(N4CCCC4)ccc23)s1)N1CCCC1`, the “Percent Effect” value is reported as 0.8579%. For `CCOCC(=O)N1CCC(C(O)c2ccc(F)cc2)CC1` (configuration not stated), the “Percent Effect” value was -2.843%. In the case of `Cc1cc2n(n1)CC(CNC1CCN(Cc3ccccn3)CC1)CN2` (configuration not stated), the “Percent Effect” value is reported as 3.925%. `COc1ccc(C2CC(=O)c3c(O)cc(O)cc3O2)cc1O` (configuration not stated) was tested, and the “Percent Effect” value was -2.499%. For `COc1cc(C)nc(N2CCN(C(=O)c3ccn(C)c(=O)c3)CC2)n1`, the “Percent Effect” value was 111.9%. `Cc1ccc(NC2CCCN(CCCc3ccccc3)C2)nn1` (configuration not stated) was tested, and the “Percent Effect” value was 90.19%. `CO[C@H]1CCN(Cc2c(C)noc2C)[C@@H]2CN(Cc3ccncc3)C[C@H]12.O=C(O)C(F)(F)F.O=C(O)C(F)(F)F.O=C(O)C(F)(F)F` was tested, and the “Percent Effect” value was 106.3%. In the case of `CC(C)C1CN(Cc2cnc(N(C)C)nc2)CCCN1CC1CC1` (configuration not stated), the “Percent Effect” value is reported as -7.489%. With `CC(C)(O)CN1CCC(=O)N(Cc2ccco2)Cc2cc(F)ccc21` the “Percent Effect” value was 108.3%. With `Cc1cc(C(F)(F)F)nc(N(C)Cc2c(C)noc2C)n1` the “Percent Effect” value was 12%. For `Cc1ccc(C(=O)N2CCO[C@H]3[C@H](OCc4ccccn4)CC[C@@H]32)o1.O=C(O)C(F)(F)F`, the “Percent Effect” value was -0.009897%. With `CC(C)CNC(=O)c1ccc(NC(=O)NC(C)(C)CO)cc1Cl` the “Percent Effect” value was -9.16%. `Cc1cc(C)c(CCNC(=O)CN2CCCN(C(N)=O)CC2)c(C)c1` was tested, and the “Percent Effect” value was 7.662%.
